# Compounds without any hit were thinned out: in the full panel of roughly 79,000, 15% have a hit. Values without a mark were called inactive. Active and inactive are the calls of the source. Rule as the data show it: active = growth inhibition above about 70%; inactive = the rest.
# Key:
# [1] = NCI Yeast Anticancer Drug Screen. Data for the rad50 strain (AID 155);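 also: 0% = growth of vehicle-only cultures of the same strain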; conditions: S. cerevisiae rad50 strain growth inhibition; at 50.0 µM; hits give high values
# Method in brief: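 Readout: growth inhibition relative to vehicle-treated cultures. Compound exposure was carried out in a genetically defined yeast strain deficient in DNA damage repair.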
# [2] = NCI Yeast Anticancer Drug Screen. Data for the mec2-1 strain (AID 157); conditions: S. cerevisiae mec2-1 strain, at 50.0 µM, hits give high values
# Method in brief: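 Compounds were applied to mec2-1 yeast cells. Their growth was then compared with that of vehicle-treated cultures to give growth inhibition.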
# [3] = NCI Yeast Anticancer Drug Screen. Data for the sgs1 mgt1 strain (AID 161);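 also: 0% = growth of cultures given vehicle only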; conditions: S. cerevisiae sgs1 mgt1 strain, at 50.0 µM, hits give high values
# Method in brief: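 Percent growth inhibition was derived by comparing compound-exposed mutant yeast with vehicle-exposed cultures. The strain carries alterations in DNA damage repair.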
# [4] = NCI Yeast Anticancer Drug Screen. Data for the cln2 rad14 strain (AID 165);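 also: 0% = growth equal to vehicle treated cultures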; conditions: S. cerevisiae cln2 rad14 strain, at 50.0 µM, hits give high values
# Method in brief: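 Strain: cln2 rad14 yeast, altered in cell cycle control and DNA damage repair. Read-out: growth inhibition vs vehicle.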
# [5] = NCI Yeast Anticancer Drug Screen. Data for the bub3 strain (AID 167); conditions: S. cerevisiae bub3 mutant strain, at 50.0 µM, hits give high values
# Method in brief: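 Readout: yeast growth inhibition, expressed relative to vehicle-only wells. The test organism is a mutant strain from a panel with lesions in DNA repair or checkpoint genes.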
# [6] = NCI Yeast Anticancer Drug Screen. Data for the mlh1 rad18 strain (AID 175); conditions: S. cerevisiae mlh1 rad18 strain growth inhibition; at 50.0 µM; hits give high values
# Method in brief: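 A repair-deficient yeast strain is exposed to test compound, and growth is scored relative to vehicle-treated controls.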
SMILES,growth inhibition [1],growth inhibition [2],growth inhibition [3],growth inhibition [4],growth inhibition [5],growth inhibition [6]
CC(C)=C(CO)CCC(C)C,-9.3%,-22.9%,-10.4%,16.9%,6.65%,-0.05%
CC(C)NCCC(O)c1cc2ccccc2o1 (stereo not given),-12.8%,-4%,-17.6%,-7.1%,-35.5%,5.15%
O=[N+]([O-])c1ccc2nc(/C=C(\O)c3ccccc3)c(NC34CC5CC(CC(C5)C3)C4)nc2c1,16.4%,-17.5%,13.9%,-39.4%,-17.8%,-2.35%
CN(C)CCNC(=O)c1cccc2c(Nc3ccc(S(=O)(=O)N=C(N)N)cc3)c3ccccc3nc12,-24.4%,-0.3%,-37%,8.35%,-34.9%,53.9%
O=c1[nH]c2ccccc2c(=O)n2cccc12,10.4%,23.6%,7.8%,-7.5%,-5.75%,1.9%
COc1ccccc1NC(=O)C(CC(C(=O)Nc1ccccc1OC)/C(C)=N/Nc1ccc([N+](=O)[O-])cc1[N+](=O)[O-])/C(C)=N/Nc1ccc([N+](=O)[O-])cc1[N+](=O)[O-] (stereo not given),14.8%,4.95%,19.6%,10.6%,17.8%,32.4%
O=C1c2cc3c(cc2CC12Cc1ccc4c(c1C2=O)CCCC4)CCCC3 (stereo not given),-3.15%,-4.15%,-10.4%,3.6%,7.35%,9.8%
CC1(C)OC2(C)CCC1C1C2N1C(=O)Nc1cccc2ccccc12 (stereo not given),-9%,-9.5%,-1.35%,-6.5%,-3.75%,-22.8%
CCOP(=O)(OCC)/C(C#N)=C\c1ccc(OC(C)=O)cc1,-6.15%,-30.1%,-9%,23.5%,-25.6%,-31.9%
ClCCc1ccccc1CC1=NCCc2ccccc21,18.6%,-26.4%,-23.7%,6.3%,-12.8%,54.8%
C/C=C\C=C\C(=O)O,-30.4%,-17%,-38.3%,4.3%,-19.8%,-31.9%
C=C1C(=O)OC2/C=C(/CO)C3(O)CC(O)C(C)(CC(OC(=O)/C(C)=C/C)C12)O3 (stereo not given),7.2%,-13.9%,14.9%,17.4%,0.85%,-27.2%
CC(C)(C)OC(=O)N(CCCCNC(=O)C(F)(F)F)CCCNC(=O)C(F)(F)F,-26.4%,-30.3%,-26%,11.6%,-29.8%,-86%
O=C(CCOP(=O)(NCCCl)NCCCl)c1ccccc1,5.2%,-14.8%,0.25%,7.25%,-11.7%,24%
CC(=S)NC(=O)Nc1cccc2ccccc12,19.2%,-8.45%,2.4%,-50.6%,-10.2%,10.8%
Cc1ccc(C(C)C)c(O)c1NC(=S)N/N=C\c1cc(Cl)ccc1O,-4.55%,22.8%,-13.9%,7.6%,-14.2%,17.4%
CCCCOc1c(Cl)cc(Cl)cc1-c1ccccc1,14.7%,9.6%,2.55%,-18.2%,18.5%,2.25%
C(=C\c1csnn1)/c1ccc(/C=C/c2csnn2)cc1,-18%,15.9%,7.7%,11.9%,5.3%,-8.2%
CC(C)(C)C1CC[C@H]2c3c([nH]c4ccc(Br)cc34)[C@H]3C(=O)N(c4ccccc4)C(=O)[C@H]3[C@H]2C1 (stereo not given in full),18.4%,-2.7%,27.2%,29.4%,-0.15%,12.6%
CC(=O)OC(=O)C(=O)C(F)C(O)C(C)C (stereo not given),-16.6%,-13.9%,-14.2%,-10.4%,-13.4%,7.45%

SMILES,growth inhibition [1],growth inhibition [2],growth inhibition [3],growth inhibition [4],growth inhibition [5],growth inhibition [6]
Cn1c2c(c3ccccc31)CCN=C2C1CCCOC1=O (stereo not given),-27.6%,-54.2%,-21.1%,-17.5%,-9.3%,-39.1%
CCOc1cc(F)cc([N+](=O)[O-])c1,-11.6%,5.3%,-20.9%,-14.9%,19.1%,5.7%
O=C(O)c1ccc(/C=N/NC(=O)C(O)(c2ccccc2)c2ccccc2)cc1,8.3%,-21.9%,-18.9%,11.7%,-10.4%,-9.65%
COc1ccc2c(c1)CN(Cc1ccccc1)CO2,3.85%,-3.4%,6%,-17.4%,13%,11.7%
C#CCOc1c(C(=O)OCC)c(=O)n(C)c2ccccc12,-10%,-17.1%,12.8%,9.4%,3.55%,1.7%
Nc1nc2nsnc2nc1N,1.9%,12.3%,13.6%,-57.9%,1.2%,23.9%
C[N+](C)(C)c1ccc2c(c1)CCC/C2=N\N,12.8%,9%,11.6%,-9.2%,13.5%,4.3%
COc1ccc(OC)c(NC(=O)OCc2ccc3c(c2)OCO3)c1,1.25%,-14%,5.45%,10.2%,26.9%,-4.7%
CC1(C)CC(=O)C(C=NC(=O)c2ccncc2)=C(O)C1,-25.1%,19.7%,-3.55%,-3.8%,14.9%,-40.4%
COc1ccc(C(=Nc2ccc(C)cc2)c2ccccc2)cc1,-2.1%,7.2%,-6.05%,-43.6%,-9.1%,-15.6%
CC(=O)N(C(=O)CC(=O)NN)c1ccc(Cl)cc1,-19.1%,-21.3%,3.65%,26.3%,6.95%,26%
C[N+](C)(C)C1=CC=CC=C1.Br[Br-]Br,22.5%,-29.6%,0.15%,4.7%,11.6%,-2.25%
O=C(Nc1cc2cc([N+](=O)[O-])ccc2oc1=O)c1cccs1,-12.2%,-30.7%,-6.8%,4.85%,-40.2%,-15.6%
CC1CCc2nc(N)nc(CC3CC(=O)NC(=O)C3)c2C1 (stereo not given),-2.75%,-5.65%,-8.7%,-45.5%,-12.8%,-3.2%
CSCCC(NC(=O)c1cnc2ccccc2c1)C(N)=O (stereo not given),-0.25%,-4.85%,2.6%,-33.6%,-21.8%,14.8%
CC(=O)OC1CN(c2ccccc2)CC(OC(C)=O)CN(c2ccccc2)C1 (stereo not given),38.5%,3.95%,38%,-24.4%,2.1%,31.8%
CCOc1cc(/C=N/NC(=O)c2ccccc2NC(=O)c2ccccc2)ccc1OC,-21.6%,2.35%,17.8%,-4.1%,5.4%,5.7%
CCc1nc(N)nc(N)c1-c1ccc(Cl)c(S(=O)(=O)O)c1,-27.1%,-26.1%,-9.8%,-13.4%,-15.1%,1.85%
CC[C@@]1(OC(=O)CN2CCNCC2)C(=O)OCc2c1cc1n(c2=O)Cc2cc3ccccc3nc2-1,52.1%,70.8% (active),49.1%,29.6%,26.1%,10.1%
Cc1[nH]c(=O)[nH]c(=O)c1/C=C/C(=O)NC(CO)CS(=O)C(C)C (stereo not given),83.2% (active),63.5%,95.4% (active),64.7%,79.7% (active),85.7% (active)
